The results in this text go back to PubChem BioAssay (NCI).

About 83,000 compounds went through this panel and 20% of them were active in at least one assay; those are over-represented in the sample as a whole.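 Single-dose data. Exposure time 48 hours. Values below 10 considered active.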 A number with no mark means an inactive call. The source made the active and inactive calls.

Among the test systems are HCT-15 colon; HT29 colon; SNB-75 CNS; SNB-19 CNS; U251 CNS; PC-3 prostate; SK-MEL-5 melanoma; UACC-62 melanoma; LOX IMVI melanoma; SK-MEL-28 melanoma; SK-MEL-2 melanoma; EKVX NSCLC; SN12C renal; UO-31 renal; TK-10 renal; ACHN renal; CAKI-1 renal; CCRF-CEM leukemia; MOLT-4 leukemia; A498 renal.
Assay in all cases: NCI-60 one-dose screen, 48 h (100 = growth as untreated, 0 = no growth, -100 = all killed)
What all share (settings): 10 µM unless noted

Turning to `COc1ccc(/C=N\N2CCOCC2)cc1OC1CCCC1`, the growth is 104% in the test with HCT-15 colon; 106% in the test with HT29 colon; 86.8% with SNB-75 CNS; 95.8% in the test on SNB-19 CNS; 101% in the test on U251 CNS; 101% in the test on PC-3 prostate. For the same compound, the growth in the test with SK-MEL-5 melanoma was 99.3%; in the test with UACC-62 melanoma, 92.7%; with LOX IMVI melanoma it was 101%; with SK-MEL-28 melanoma, 116%; in the test with SK-MEL-2 melanoma, 106%; with EKVX NSCLC, 89.4%. Also, the growth is 101% with SN12C renal; 82% with UO-31 renal; 101% with TK-10 renal; 104% with ACHN renal; 94.1% in the test with CAKI-1 renal; 106% with CCRF-CEM leukemia. In addition, the growth with MOLT-4 leukemia is 122%.
Turning to `CC(=O)OC[C@]1(C)C=C2C(=O)[C@](C)(O)C3(CC3)C(C)=C2[C@H]1OC(C)=O`, the growth in the test with HCT-15 colon was 72.9%; in the test on HT29 colon, 69.9%; in the test on SNB-75 CNS it was 56.5%; in the test with SNB-19 CNS, 83%; in the test on U251 CNS, 79.5%; in the test with PC-3 prostate, 88.1%. Besides, the growth is 87.8% with SK-MEL-5 melanoma; 103% in the test with UACC-62 melanoma; 78.3% in the test on LOX IMVI melanoma; 109% in the test on SK-MEL-28 melanoma; 103% in the test with SK-MEL-2 melanoma; 114% in the test with EKVX NSCLC. For the same compound, the growth with SN12C renal was 83.6%; with UO-31 renal it was 41.5%; in the test on TK-10 renal, 99.1%; in the test with ACHN renal, 51.3%; with CAKI-1 renal, 84.2%; in the test with CCRF-CEM leukemia, 95.1%. In the test on MOLT-4 leukemia, the growth is 109%.
On to `CCN1CCN(c2ccc(Nc3ncc4ccc5ncn(C(C)C)c5c4n3)nc2)CC1`, for which the growth was -0.238% (active) in the test with HCT-15 colon; 5.37% (active) in the test with HT29 colon; -66% (active) with SNB-75 CNS; 9.26% (active) in the test on SNB-19 CNS; 14.1% with U251 CNS; 7.15% (active) in the test with PC-3 prostate. Also, the growth in the test on SK-MEL-5 melanoma is -8.75% (active); with UACC-62 melanoma, -17% (active); with LOX IMVI melanoma, -33.3% (active); with SK-MEL-28 melanoma it was -13.7% (active); with SK-MEL-2 melanoma, -56.7% (active); in the test with EKVX NSCLC it was -6.84% (active). Also, the growth with SN12C renal was 4.25% (active); in the test with UO-31 renal, -5.17% (active); in the test on ACHN renal it was 2.84% (active); in the test with CAKI-1 renal, -10.7% (active); in the test on A498 renal, -61.5% (active); in the test with CCRF-CEM leukemia, 4.85% (active). In addition, the growth in the test on MOLT-4 leukemia was 2.48% (active).
`CN1CCN(c2ccc3nc(-c4ccc5nc(-c6ccc(C(F)(F)F)cc6)[nH]c5c4)[nH]c3c2)CC1`: the growth in the test with HCT-15 colon is 80.4%; with HT29 colon it was 29.2%; in the test on SNB-75 CNS, 29.6%; in the test on SNB-19 CNS it was 74.2%; with U251 CNS, 34.7%; in the test on PC-3 prostate, 30.2%. Also, the growth in the test on SK-MEL-5 melanoma was 44.2%; in the test with UACC-62 melanoma, 67.5%; in the test on LOX IMVI melanoma, -85.8% (active); in the test on SK-MEL-28 melanoma it was 63.2%; with SK-MEL-2 melanoma, 103%; in the test with EKVX NSCLC, 81.6%. Also, the growth in the test on SN12C renal was 80.3%; with UO-31 renal, 105%; with TK-10 renal, 101%; with ACHN renal it was 55.6%; in the test on CAKI-1 renal, 43%; in the test with CCRF-CEM leukemia, 21.2%. In addition, the growth in the test with MOLT-4 leukemia was 47.2%.
Turning to `NC(=O)c1cccc(-n2ccc3cc(NC(=O)Nc4ccc(Cl)c(Cl)c4)ccc32)n1`, the growth in the test with HCT-15 colon was 59.7%; in the test with HT29 colon, 60.9%; with SNB-75 CNS, 68.5%; in the test on SNB-19 CNS it was 86.3%; in the test with U251 CNS, 66.7%; in the test with PC-3 prostate, 73.3%. In addition, the growth was 74.1% in the test with SK-MEL-5 melanoma; 83.2% in the test with UACC-62 melanoma; 81.9% in the test on LOX IMVI melanoma; 88.1% in the test with SK-MEL-28 melanoma; 88.3% with SK-MEL-2 melanoma; 68.3% in the test with EKVX NSCLC. Besides, the growth with SN12C renal was 86.8%; in the test on UO-31 renal, 95.5%; with TK-10 renal, 80.7%; with ACHN renal, 74.5%; in the test on CAKI-1 renal, 57.6%; in the test on MOLT-4 leukemia it was 50.7%.
`Cc1cccc2c(=O)c3c(sc12)c(NCCNCCO)nc1ccccc13`: the growth with HCT-15 colon is 0.304% (active); in the test on HT29 colon it was -55.4% (active); in the test with SNB-75 CNS, 32.8%; with SNB-19 CNS, 49.6%; in the test with U251 CNS, 13.4%; in the test with PC-3 prostate it was 38.7%. For the same compound, the growth is 39.5% with SK-MEL-5 melanoma; 26% in the test on UACC-62 melanoma; -89.8% (active) in the test on LOX IMVI melanoma; -67.4% (active) with SK-MEL-28 melanoma; 79.3% in the test on SK-MEL-2 melanoma; 41.6% with EKVX NSCLC. Moreover, the growth in the test on SN12C renal is 33.4%; in the test with UO-31 renal, 29.6%; with TK-10 renal it was 34.9%; in the test with ACHN renal, -19.2% (active); with CAKI-1 renal it was 22.1%; with CCRF-CEM leukemia, 13.7%. For the same compound, the growth in the test with MOLT-4 leukemia is -31.1% (active).
`COc1ccc(/C=C2\Oc3cc(C)c(Cl)cc3C2=O)cc1OC`: the growth in the test on HCT-15 colon is 96.5%; in the test on HT29 colon it was 109%; in the test on SNB-75 CNS, 101%; in the test with SNB-19 CNS, 98.4%; in the test on U251 CNS, 96.8%; with PC-3 prostate, 101%. For the same compound, the growth with SK-MEL-5 melanoma was 91.8%; with UACC-62 melanoma, 87.3%; in the test with LOX IMVI melanoma it was 92.9%; in the test on SK-MEL-28 melanoma, 114%; in the test with SK-MEL-2 melanoma it was 109%; with EKVX NSCLC, 94%. For the same compound, the growth was 95% in the test on SN12C renal; 89.5% in the test on UO-31 renal; 112% in the test on TK-10 renal; 97.9% in the test with ACHN renal; 87.2% in the test on CAKI-1 renal; 87.4% in the test with CCRF-CEM leukemia. In addition, the growth in the test on MOLT-4 leukemia was 91%.
With `Cc1ccccc1-n1nnc(C(=O)Nc2nc(-c3ccccc3)c(-c3ccccc3)s2)c1C`, the growth in the test on HCT-15 colon was 67.3% [50 µM]; in the test with HT29 colon, 78.7% [50 µM]; with SNB-75 CNS it was 5.92% [50 µM] (active); in the test on SNB-19 CNS, 49.5% [50 µM]; in the test on U251 CNS, 76.6% [50 µM]; with PC-3 prostate it was 63.2% [50 µM]. Further, the growth in the test with SK-MEL-5 melanoma is 80.5% [50 µM]; in the test with UACC-62 melanoma it was 69.9% [50 µM]; in the test with LOX IMVI melanoma, 80.7% [50 µM]; in the test with SK-MEL-28 melanoma, 87.2% [50 µM]; with SK-MEL-2 melanoma it was 89% [50 µM]; in the test with EKVX NSCLC, 69.8% [50 µM]. Also, the growth was 79.2% [50 µM] with SN12C renal; 86% [50 µM] with UO-31 renal; 84.6% [50 µM] in the test on ACHN renal; 63.5% [50 µM] with CAKI-1 renal; 104% [50 µM] in the test on A498 renal; 63.5% [50 µM] with CCRF-CEM leukemia. Also, the growth in the test on MOLT-4 leukemia was 67% [50 µM].
